biological target: PRDM9Cst (Mus musculus (CAST/EiJ)); assay: competition EMSA; competition against biotin-labeled 75-bp Hlx1 B6 oligo; 10 mM Tris pH 7.5, 50 mM KCl, 1 mM DTT, 50 ng/ul poly(dI/dC), 0.05% NP-40, crude E. coli extract 3 ul in 20 ul; 1 h with unlabeled competitor, then 4 h with biotin-labeled 75-bp Hlx1; temperature not stated; high values mean tight binding; details: tags: N-terminal His tag (pBAD/HisB); dsDNA, one strand shown
Sequence (chain, as listed by the source): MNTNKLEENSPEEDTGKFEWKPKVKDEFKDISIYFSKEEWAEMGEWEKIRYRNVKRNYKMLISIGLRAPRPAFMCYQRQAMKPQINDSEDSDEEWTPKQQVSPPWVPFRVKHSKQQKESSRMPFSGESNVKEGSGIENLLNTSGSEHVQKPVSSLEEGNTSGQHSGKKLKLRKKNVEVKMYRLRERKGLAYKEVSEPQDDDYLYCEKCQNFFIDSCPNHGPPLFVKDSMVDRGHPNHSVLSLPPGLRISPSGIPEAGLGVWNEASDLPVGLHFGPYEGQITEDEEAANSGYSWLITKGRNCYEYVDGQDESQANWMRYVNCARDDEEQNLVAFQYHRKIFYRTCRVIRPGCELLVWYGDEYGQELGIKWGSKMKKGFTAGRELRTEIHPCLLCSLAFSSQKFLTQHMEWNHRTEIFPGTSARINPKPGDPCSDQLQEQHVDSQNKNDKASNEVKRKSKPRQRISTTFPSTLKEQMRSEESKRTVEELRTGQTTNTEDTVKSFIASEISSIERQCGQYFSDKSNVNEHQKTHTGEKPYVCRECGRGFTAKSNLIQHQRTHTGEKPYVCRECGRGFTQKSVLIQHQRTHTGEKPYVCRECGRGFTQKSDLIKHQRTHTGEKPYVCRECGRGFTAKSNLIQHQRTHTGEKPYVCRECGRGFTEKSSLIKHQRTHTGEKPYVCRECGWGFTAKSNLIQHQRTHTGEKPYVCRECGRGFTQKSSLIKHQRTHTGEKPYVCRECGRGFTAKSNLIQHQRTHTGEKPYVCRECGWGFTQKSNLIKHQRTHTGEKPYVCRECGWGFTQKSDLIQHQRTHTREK

Sequence | binding signal
ATCGTGTGCAGACTTGGACCCTGCCCTTTCTTT | -0.1 Bmut (0 = wild type, -1 = scrambled)
ATAGTGTGCAGACTTGGACTCTGCCCTTTCTTT | 0.01 Bmut (0 = wild type, -1 = scrambled)
ATAGTGTGCAGACTTGGACCCGGCCCTTTCTTT | -0.5 Bmut (0 = wild type, -1 = scrambled)
ATAGTGTGCAGACTTGGACCCTGCCCTTTATTT | 0.05 Bmut (0 = wild type, -1 = scrambled)
ATAGTGCGCAGACTTGGACCCTGCCCTTTCTTT | -0.2 Bmut (0 = wild type, -1 = scrambled)
ATAGTGTGCAGACTTGGACCCTACCCTTTCTTT | 0.1 Bmut (0 = wild type, -1 = scrambled)
AGAGTGTGCAGACTTGGACCCTGCCCTTTCTTT | -0.8 Bmut (0 = wild type, -1 = scrambled)
ATAGTGTGCAGACTTGGACCCTGCACTTTCTTT | -0.1 Bmut (0 = wild type, -1 = scrambled)
ATAGTGTGCAGACTTGGACCCAGCCCTTTCTTT | 0.01 Bmut (0 = wild type, -1 = scrambled)
CTAGTGTGCAGACTTGGACCCTGCCCTTTCTTT | -0.1 Bmut (0 = wild type, -1 = scrambled)
ATAGTGTGCAGACTTGGAGCCTGCCCTTTCTTT | -0.5 Bmut (0 = wild type, -1 = scrambled)
ATAGTGTGCAGAATTGGACCCTGCCCTTTCTTT | -0.1 Bmut (0 = wild type, -1 = scrambled)
ATAGTGTGCAGACTTGGACCCTGCCCTTTCTTT | 0 Bmut (0 = wild type, -1 = scrambled)
ATAGTGTGCAGACTTGGACCCTGCCCTTTTTTT | 0.11 Bmut (0 = wild type, -1 = scrambled)
ATAGTGTGCAGACTTGGCCCCTGCCCTTTCTTT | -0.9 Bmut (0 = wild type, -1 = scrambled)
ATAGTGTGCAGACTTGGGCCCTGCCCTTTCTTT | 0.3 Bmut (0 = wild type, -1 = scrambled)

Sequence | binding signal
ATAGTGTGCAGACTTGGACCCTGCCCTTTCTAT | 0.15 Bmut (0 = wild type, -1 = scrambled)
ATAGTGTGTAGACTTGGACCCTGCCCTTTCTTT | 0 Bmut (0 = wild type, -1 = scrambled)
ATAGTGTGCAGACTTGGACGCTGCCCTTTCTTT | -0.1 Bmut (0 = wild type, -1 = scrambled)
ATAGTGTGCAGACTTGGTCCCTGCCCTTTCTTT | 0.1 Bmut (0 = wild type, -1 = scrambled)
ATAGTGTGCAGACTTGGACCCTGCCCTTTGTTT | -0 Bmut (0 = wild type, -1 = scrambled)
ATAGTGTGCAGACTTGCACCCTGCCCTTTCTTT | -0.2 Bmut (0 = wild type, -1 = scrambled)
TTAGTGTGCAGACTTGGACCCTGCCCTTTCTTT | 0 Bmut (0 = wild type, -1 = scrambled)
ATAGTGGGCAGACTTGGACCCTGCCCTTTCTTT | -0.7 Bmut (0 = wild type, -1 = scrambled)
ATAGTGTGCAGACTTGGACCCTGCCCTTTCTCT | 0.13 Bmut (0 = wild type, -1 = scrambled)
ATAGTGTGCAGACTTGGACCCTGCCCTTTCGTT | 0.12 Bmut (0 = wild type, -1 = scrambled)
ATAGTGTGCAGACTTGGACCCTGCCCTTTCATT | 0.08 Bmut (0 = wild type, -1 = scrambled)
ATAGTGTGCAGACTTGGACCCTGCCATTTCTTT | -0.1 Bmut (0 = wild type, -1 = scrambled)
ATAGTGTGCAGACTTGGATCCTGCCCTTTCTTT | -0.3 Bmut (0 = wild type, -1 = scrambled)
ATAGTGTGCAGACTTGGACCCTTCCCTTTCTTT | -0.3 Bmut (0 = wild type, -1 = scrambled)
ATAGTGTGCAGACTTGGACCCTGCCCTGTCTTT | 0.01 Bmut (0 = wild type, -1 = scrambled)

From article PMC4053984, “DNA binding specificities of the long zinc-finger recombination protein PRDM9”
